Test results reported in the supplement of paper PMC11732987, “Enantioselective OTUD7B fragment discovery through chemoproteomics screening and high-throughput optimisation” (Communications Chemistry, 2025).

Assays:
Test in all cases: log2 ratio of Biotin-Ahx-Ub-VS probe labelling (fragment/DMSO); higher = less target engagement (more negative = stronger competition), active = hit call of the paper (q ≤ 0.05, log2 ratio ≤ -1)
Settings in all cases: compound concentration: 200 uM; treatment time: 3 h
ALG13 = molecular target: T1, ALG13 (UniProt Q9NP73)
T1 sequence (whole entry): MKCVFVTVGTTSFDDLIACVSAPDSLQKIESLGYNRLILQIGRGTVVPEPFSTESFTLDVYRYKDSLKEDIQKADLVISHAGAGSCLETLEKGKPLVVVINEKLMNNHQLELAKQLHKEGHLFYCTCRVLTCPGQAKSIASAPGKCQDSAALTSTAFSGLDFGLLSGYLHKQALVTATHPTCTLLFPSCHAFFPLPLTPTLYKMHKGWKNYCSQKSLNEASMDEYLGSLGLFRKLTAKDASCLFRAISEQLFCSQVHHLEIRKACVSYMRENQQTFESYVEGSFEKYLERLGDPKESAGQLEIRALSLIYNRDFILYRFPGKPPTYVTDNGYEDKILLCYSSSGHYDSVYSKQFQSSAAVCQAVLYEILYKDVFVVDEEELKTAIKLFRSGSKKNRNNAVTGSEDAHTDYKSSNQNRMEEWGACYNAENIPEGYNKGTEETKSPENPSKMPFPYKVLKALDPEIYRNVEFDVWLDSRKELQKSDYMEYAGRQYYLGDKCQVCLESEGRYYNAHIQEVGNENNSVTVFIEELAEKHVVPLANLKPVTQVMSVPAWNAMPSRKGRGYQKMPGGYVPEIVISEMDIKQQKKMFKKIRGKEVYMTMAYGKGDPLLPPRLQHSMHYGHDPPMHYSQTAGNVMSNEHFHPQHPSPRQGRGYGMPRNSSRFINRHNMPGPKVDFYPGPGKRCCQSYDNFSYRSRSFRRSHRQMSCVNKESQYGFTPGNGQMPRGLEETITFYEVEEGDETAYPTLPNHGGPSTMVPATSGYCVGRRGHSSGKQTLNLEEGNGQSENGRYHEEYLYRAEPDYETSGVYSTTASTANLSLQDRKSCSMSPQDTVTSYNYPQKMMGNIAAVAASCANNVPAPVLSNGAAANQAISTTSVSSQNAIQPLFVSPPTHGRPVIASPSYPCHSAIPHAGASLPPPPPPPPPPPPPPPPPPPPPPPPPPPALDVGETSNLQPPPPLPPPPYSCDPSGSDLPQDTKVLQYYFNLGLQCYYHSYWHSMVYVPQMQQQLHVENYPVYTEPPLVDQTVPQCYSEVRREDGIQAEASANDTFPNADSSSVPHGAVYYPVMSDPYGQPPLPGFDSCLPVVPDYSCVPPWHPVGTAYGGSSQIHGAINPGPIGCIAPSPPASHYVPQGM
In short: (§1)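 Labelling with Biotin-Ahx-Ub-VS (0.5 µM final, 1 h) followed a 3 h triplicate treatment of HEK293T lysate (495 µg per sample, Tris/CHAPS/IGEPAL buffer with protease inhibitors) with fragment at 200 µM or vehicle. Labelled DUBs were NeutrAvidin-enriched, digested with LysC and trypsin, and run by diaPASEF LC-MS/MS. The values, average log2 fragment/vehicle ratios by unpaired t-test, come from global-median-normalised Spectronaut label-free quantities. Proteins with ≥2 unique peptides were used.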

ATXN3 = ATXN3 (UniProt P54252)
In short: as §1

BAP1 = molecular target: T2, BAP1 (UniProt Q92560)
T2 sequence (whole entry): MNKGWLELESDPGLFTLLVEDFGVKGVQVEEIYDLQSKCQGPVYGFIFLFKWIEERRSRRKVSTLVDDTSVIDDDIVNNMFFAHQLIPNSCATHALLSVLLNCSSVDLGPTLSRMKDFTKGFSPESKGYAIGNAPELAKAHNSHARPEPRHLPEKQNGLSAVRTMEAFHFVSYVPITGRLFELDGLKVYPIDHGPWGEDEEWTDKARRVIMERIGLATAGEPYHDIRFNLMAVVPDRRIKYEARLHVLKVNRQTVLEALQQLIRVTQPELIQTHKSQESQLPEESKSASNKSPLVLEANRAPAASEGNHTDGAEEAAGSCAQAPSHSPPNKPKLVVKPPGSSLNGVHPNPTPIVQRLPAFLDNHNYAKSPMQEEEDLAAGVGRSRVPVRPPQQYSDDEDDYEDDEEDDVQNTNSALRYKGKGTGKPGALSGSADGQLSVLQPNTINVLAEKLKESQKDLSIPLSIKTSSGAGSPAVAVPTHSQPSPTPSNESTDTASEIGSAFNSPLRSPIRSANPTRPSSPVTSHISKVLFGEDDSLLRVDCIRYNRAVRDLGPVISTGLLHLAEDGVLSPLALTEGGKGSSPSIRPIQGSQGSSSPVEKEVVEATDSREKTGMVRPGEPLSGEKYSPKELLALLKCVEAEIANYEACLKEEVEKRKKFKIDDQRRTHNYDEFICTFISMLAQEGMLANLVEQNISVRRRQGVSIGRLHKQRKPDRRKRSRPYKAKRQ
In short: as §1

EIF3F = EIF3F (UniProt O00303)
In short: as §1

EIF3H = EIF3H (UniProt O15372)
In short: as §1

FAM105A = molecular target: T3, FAM105A (UniProt Q9NUU6)
T3 sequence (whole entry): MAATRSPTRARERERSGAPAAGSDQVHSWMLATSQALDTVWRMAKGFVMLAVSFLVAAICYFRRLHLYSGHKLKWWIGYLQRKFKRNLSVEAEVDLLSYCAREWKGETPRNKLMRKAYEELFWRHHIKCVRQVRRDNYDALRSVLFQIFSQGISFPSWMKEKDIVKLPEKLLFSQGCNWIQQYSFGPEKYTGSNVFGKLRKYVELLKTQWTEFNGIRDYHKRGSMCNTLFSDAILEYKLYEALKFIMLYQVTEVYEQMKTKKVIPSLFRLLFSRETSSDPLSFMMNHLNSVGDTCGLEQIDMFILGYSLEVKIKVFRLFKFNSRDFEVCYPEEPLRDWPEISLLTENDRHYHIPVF
In short: as §1

OTUB1 = OTUB1 (UniProt Q96FW1)
In short: as §1

OTUD4 = molecular target: T4, OTUD4 (UniProt Q01804)
T4 sequence (whole entry): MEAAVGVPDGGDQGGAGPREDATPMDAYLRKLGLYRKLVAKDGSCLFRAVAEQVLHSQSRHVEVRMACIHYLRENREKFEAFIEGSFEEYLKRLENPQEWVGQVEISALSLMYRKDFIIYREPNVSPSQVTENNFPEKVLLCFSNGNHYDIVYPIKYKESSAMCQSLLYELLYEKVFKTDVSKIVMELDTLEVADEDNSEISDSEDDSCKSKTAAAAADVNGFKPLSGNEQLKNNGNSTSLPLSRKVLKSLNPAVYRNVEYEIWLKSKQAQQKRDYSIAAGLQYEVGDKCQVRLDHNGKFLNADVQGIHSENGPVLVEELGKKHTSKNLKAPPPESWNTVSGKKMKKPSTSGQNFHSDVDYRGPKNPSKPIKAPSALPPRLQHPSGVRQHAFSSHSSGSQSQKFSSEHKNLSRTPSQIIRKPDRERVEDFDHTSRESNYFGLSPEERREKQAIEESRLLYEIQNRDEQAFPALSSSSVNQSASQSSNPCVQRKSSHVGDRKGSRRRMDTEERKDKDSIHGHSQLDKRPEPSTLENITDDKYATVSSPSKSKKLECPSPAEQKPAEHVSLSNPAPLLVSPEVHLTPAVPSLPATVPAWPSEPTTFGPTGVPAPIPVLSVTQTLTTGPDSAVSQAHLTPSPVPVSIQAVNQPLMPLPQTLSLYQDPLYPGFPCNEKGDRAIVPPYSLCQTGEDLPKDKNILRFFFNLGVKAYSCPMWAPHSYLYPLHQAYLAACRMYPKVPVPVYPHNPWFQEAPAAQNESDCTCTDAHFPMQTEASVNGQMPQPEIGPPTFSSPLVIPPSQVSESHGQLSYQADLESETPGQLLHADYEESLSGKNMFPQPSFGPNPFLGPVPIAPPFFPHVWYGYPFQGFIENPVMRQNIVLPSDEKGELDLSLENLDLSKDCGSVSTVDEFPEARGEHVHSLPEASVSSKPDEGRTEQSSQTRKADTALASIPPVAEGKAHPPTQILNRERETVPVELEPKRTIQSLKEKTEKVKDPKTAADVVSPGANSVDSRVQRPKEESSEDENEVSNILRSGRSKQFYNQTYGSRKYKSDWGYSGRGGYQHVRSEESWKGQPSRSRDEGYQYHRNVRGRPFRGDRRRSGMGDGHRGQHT
In short: as §1

OTUD5 = molecular target: T5, OTUD5 (UniProt Q96G74)
T5 sequence (whole entry): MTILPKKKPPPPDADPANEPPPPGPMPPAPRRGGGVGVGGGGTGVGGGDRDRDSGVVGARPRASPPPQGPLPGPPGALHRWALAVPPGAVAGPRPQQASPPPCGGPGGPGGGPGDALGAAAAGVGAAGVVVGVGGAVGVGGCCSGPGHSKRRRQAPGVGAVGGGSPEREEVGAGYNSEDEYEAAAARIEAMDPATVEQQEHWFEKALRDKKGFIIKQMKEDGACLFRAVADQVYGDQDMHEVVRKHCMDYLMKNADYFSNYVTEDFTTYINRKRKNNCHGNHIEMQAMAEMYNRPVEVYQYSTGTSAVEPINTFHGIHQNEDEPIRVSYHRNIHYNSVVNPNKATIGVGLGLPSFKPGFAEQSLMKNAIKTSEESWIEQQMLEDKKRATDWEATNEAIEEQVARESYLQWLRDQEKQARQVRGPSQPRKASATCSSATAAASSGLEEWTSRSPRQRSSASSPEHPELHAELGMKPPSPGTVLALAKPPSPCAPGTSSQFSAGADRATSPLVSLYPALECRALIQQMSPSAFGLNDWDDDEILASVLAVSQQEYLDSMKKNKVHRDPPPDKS
In short: as §1

Measured: log2 ratio of Biotin-Ahx-Ub-VS probe labelling

ATXN3, sequence (P54252 whole entry): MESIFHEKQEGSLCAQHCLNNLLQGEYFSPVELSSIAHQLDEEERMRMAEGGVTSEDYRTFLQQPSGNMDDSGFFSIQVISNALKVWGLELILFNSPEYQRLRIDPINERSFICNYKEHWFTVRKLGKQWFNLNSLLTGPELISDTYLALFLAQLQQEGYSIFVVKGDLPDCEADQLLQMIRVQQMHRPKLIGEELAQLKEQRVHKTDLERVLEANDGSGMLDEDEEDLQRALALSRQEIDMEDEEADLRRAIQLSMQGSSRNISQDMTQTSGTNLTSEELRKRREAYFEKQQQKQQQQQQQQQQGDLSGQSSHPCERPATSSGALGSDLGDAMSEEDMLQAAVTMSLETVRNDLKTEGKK
EIF3F, sequence (O00303 whole entry): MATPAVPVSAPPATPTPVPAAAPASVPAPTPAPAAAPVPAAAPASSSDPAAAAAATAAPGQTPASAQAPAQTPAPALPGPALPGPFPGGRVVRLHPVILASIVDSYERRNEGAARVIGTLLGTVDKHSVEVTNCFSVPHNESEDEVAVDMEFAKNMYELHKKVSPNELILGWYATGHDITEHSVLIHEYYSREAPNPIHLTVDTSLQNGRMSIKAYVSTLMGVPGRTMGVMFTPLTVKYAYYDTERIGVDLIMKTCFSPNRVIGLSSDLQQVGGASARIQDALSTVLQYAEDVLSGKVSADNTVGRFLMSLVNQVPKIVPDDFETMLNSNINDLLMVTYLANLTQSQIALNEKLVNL
OTUB1, sequence (Q96FW1 whole entry): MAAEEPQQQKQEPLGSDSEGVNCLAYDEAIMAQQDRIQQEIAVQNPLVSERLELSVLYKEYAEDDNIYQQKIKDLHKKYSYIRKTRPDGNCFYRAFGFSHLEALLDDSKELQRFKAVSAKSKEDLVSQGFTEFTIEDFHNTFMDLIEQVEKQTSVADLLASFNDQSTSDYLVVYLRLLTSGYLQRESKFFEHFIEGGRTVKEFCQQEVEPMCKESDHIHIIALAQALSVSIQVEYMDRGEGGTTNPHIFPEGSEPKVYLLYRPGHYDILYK
EIF3H, sequence (O15372 whole entry): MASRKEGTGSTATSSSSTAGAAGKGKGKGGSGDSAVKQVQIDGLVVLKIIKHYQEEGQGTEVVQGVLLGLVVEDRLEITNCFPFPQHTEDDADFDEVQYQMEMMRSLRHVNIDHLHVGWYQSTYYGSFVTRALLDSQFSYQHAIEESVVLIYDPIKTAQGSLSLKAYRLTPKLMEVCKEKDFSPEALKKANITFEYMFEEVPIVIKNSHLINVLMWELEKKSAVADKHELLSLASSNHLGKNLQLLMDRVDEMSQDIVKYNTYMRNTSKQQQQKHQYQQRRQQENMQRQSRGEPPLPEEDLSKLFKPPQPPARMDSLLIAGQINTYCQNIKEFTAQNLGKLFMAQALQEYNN

O=C(CCl)N(C1=CCCCC1)C1CC1
inactive: ALG13 0.101 | ATXN3 -0.0892 | BAP1 -0.204 | EIF3F -0.311 | EIF3H 0.314 | FAM105A 0.173 | OTUB1 -0.159 | OTUD4 0.037 | OTUD5 -0.182
